Assay outcomes from PubChem.
A selection: hits, their analogues and other compounds. The true share with any hit is near 11%.
Pf growth 96h – Primary qHTS for delayed death inhibitors of the malarial parasite plastid, 96 hour incubation | P. falciparum luciferase reporter growth, 96 h | Potency, µM (highest dose often 28.7 µM), without a hit: at the highest dose activity change, negative = inhibition, most hits filed as inhibitors | 320,000 tested, 6.9% active
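P. falciparum expressing integrated firefly luciferase grown in erythrocytes (2% hematocrit, 0.05% parasitemia final) with compounds for 96 hours at 37 C, 5% CO2. Growth inhibition read as loss of luminescence after adding luciferase detection reagent.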
Pf growth 48h – Primary qHTS for delayed death inhibitors of the malarial parasite plastid, 48 hour incubation; P. falciparum luciferase growth in erythrocytes, 48 h; Potency, µM (doses to about 28.7 µM), for inactives: at the highest dose activity change, negative = inhibition, hits mostly inhibitors; 310,000 tested, 5.9% active; AID 504832, 2011
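Luminescence readout; reporter = integrated firefly luciferase in P. falciparum. RBC culture at 2% hematocrit, 0.1% parasitemia final, 37 C/5% CO2; decreased signal taken as growth inhibition.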
AMA1-RON2 inh – qHTS for Inhibitors of AMA1-RON; Towards Development of Antimalarial Drug Lead: Primary Screen; Potency, µM (titrated, usually from 58.2 µM), without a hit: at the highest dose activity change, negative = inhibition, most hits filed as inhibitors; Plasmodium falciparum AMA1 (3D7) - RON2 peptide interaction; 360,000 tested, 0.2% active; AlphaScreen AMA1-biotinylated RON2 peptide binding;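 note: 0% = vehicle wells and -100% = peptide control; nearly all actives have a fitted effect of over 45% in size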
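AMA1 (3D7) with his tag at 25 nM final met compounds first, then biotinylated RON2 peptide at 25 nM; detection used donor plus acceptor beads, 10 µg/mL apiece, read by AlphaScreen after 30 min at room temperature.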
HCV inh – qHTS Assay for Inhibitors of Hepatitis C Virus (HCV); 340,000 tested, 3.4% active; Huh7.5.1 HCVcc-Cre infection, luciferase reporter, 44 h; Potency, µM (series often up to 41.8 µM), without a hit: at the top dose activity change, negative = inhibition, usual class: inhibitors
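Whole-lifecycle infectious HCVcc-Cre system; cells 1,000/well, compound then virus (~0.5 moi) added 4 h after plating, 44 h culture. Luciferase read 15 sec following 15 min substrate incubation, room temp.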
Starred values were filed as active, the others as inactive; ? = inconclusive; . = no result shown; [ ] = another dose, or the depositor's remark. Calls come from the whole dose curve; as a rule, active = well fitted curve in the direction sought with a large enough effect; inconclusive = small, poorly fitted or top-dose-only effect, or another doubt; inactive = no such curve, though single readings can be large; an effect the other way counts as inactive or inconclusive. Unless noted, % is set by controls: 0 for no effect and ±100 for the full control effect; potency is the fitted concentration of half-maximal effect.

SMILES | Pf growth 96h | Pf growth 48h | AMA1-RON2 inh | HCV inh
O=C(Nc1ccccc1N1CCCC1)c1cccc(Cl)c1Cl | 0.4% | -16.3% | -17.8% | -9.8%
COc1ccccc1-n1c(=O)[nH]c2c(C(N)=O)nc(CC(C)C)nc21 | ? | . | 10.5% | -2.7%
CCn1cc(CN2CCc3c([nH]c4ccccc34)C2c2cccc(OC)c2OC)c(C)n1 (centres undefined) | 0.0% | 11.7µM* | -24.2% | -6.1%
O=C(NCCCN1CCCC1)c1ccc(CS(=O)(=O)c2ccc(Br)cc2)o1 | ? | . | -0.1% | -17.1%
CCN1CCc2nc(N)sc2C1 | -5.5% | -2.6% | 3.4% | 5.4%
CCc1ccc(-c2nnn(CCC#N)n2)cc1 | -14.4% | 35.9% | 1.3% | 3.3%
Cc1ccn2c(=O)nc(SCC(=O)N3CCCCC3)nc2c1 | ? | 3.1% | 29.2% | 0.8%[8.37 µM]
COc1ccccc1Cn1c(SCC#N)nc2cc(C(=O)N3CCC4(CC3)OCCO4)ccc2c1=O | 9.28µM* | ? | -1.0% | ?
COc1cc(/C=C2/SC(=S)N(Cc3ccccc3)C2=O)ccc1O | ? | ? | -8.4% | -10.9%
COc1ccc(N(CC(=O)Nc2ccc(OC)c(Cl)c2)S(=O)(=O)c2c(C)noc2C)cc1 | 26.8% | 8.28µM* | 1.0% | ?
Cc1ccc(Oc2c(C)nc(-c3ccccc3)[nH]c2=O)cc1 | 1.65µM* | 1.04µM* | -3.9% | -25.4%
CCOC(=O)c1c(NC(=O)CSc2nnc(-c3c[nH]c4ccccc34)n2C)sc2c1CCCC2 | ? | ? | -4.9% | -2.3%
COc1cccc(C(=O)OCC(=O)N2CCC(Cc3ccccc3)CC2)c1OC | . | . | -2.8% | -24.2%
Cc1ccc(C2CC(=O)C=C(NCC(C)C)C2)cc1 (centres undefined) | -1.0% | ? | 4.1% | -7.2%
N#Cc1ccc(NC(=O)Cn2cnc(S(=O)(=O)N3CCCC3)c2)cc1 | 9.1% | 27.6% | 26.2% | 8.2%
CCN(CC(=O)Nc1ccc2c(c1)OCCO2)C(=O)COc1ccc(C)cc1 | 45.6% | 34.6% | 16.0% | -20.4%
CC1CN(C(=O)CNC(=O)Cc2cccc3ccccc23)CC(C)O1 (centres undefined) | 0.8% | -26.7% | 13.1% | 8.1%
O=C(Cc1ccccc1)N/N=C/c1cccs1 | 11.0% | 13.4% | -1.2% | 6.7%
CC(Oc1ccc(Cl)cc1Cl)C(=O)Nc1ccncc1 (centres undefined) | -5.4% | 10.4µM* | 0.0% | ?
COc1ccc(OC)c(NC(=O)CSc2ccc3nnc(-c4ccccn4)n3n2)c1 | ? | ? | 29.4% | 2.4%
c1csc(C(c2nnnn2C2CCCCC2)N2CCCC3(CCCCC3)C2)c1 (centres undefined) | ? | 2.62µM* | -1.8% | 24.7%
CC(=O)c1cn(CCOc2cc(C)ccc2C)c2ccccc12 | ? | ? | 13.4% | 1.78µM*
CC1(C)COC(c2cc3c(cc2Br)OCO3)OC1 | . | . | 6.1% | -1.6%
CCOC(=O)N/N=C/c1ccc(OCCSc2ccc(Cl)cc2)c(OCC)c1 | 3.29µM* | 1.85µM* | -8.1% | ?
Cc1cc(C)c(S(=O)(=O)N2CCN(CCN3C(=O)c4cccc5cccc(c45)C3=O)CC2)cc1[N+](=O)[O-] | ? | 16.0% | . | 2.3%[0.335 µM]
SMILES | Pf growth 96h | Pf growth 48h | AMA1-RON2 inh | HCV inh
COc1ccccc1OCC(=O)NCC1CCCN(Cc2cnn(C(C)C)c2)C1 (centres undefined) | -1.0% | 14.8% | -1.1% | 27.1%
O=C(CCN1CCN(c2ccccc2)CC1)N/N=C/c1ccc([N+](=O)[O-])o1 | 10.4µM* | ? | 0.2% | ?
O=C(CC(c1ccc(F)cc1)c1ccco1)Nc1nccs1 (centres undefined) | -23.2% | ? | -6.9% | -24.7%
CCOC(=O)C1=C(C)NC(SCC(N)=O)=C(C#N)C1c1cccs1 (centres undefined) | -10.8% | ? | -8.7% | 8.5%
O=S(=O)(CCc1ccncc1)C1Cc2cccc3cccc1c23 (centres undefined) | 0.3% | 3.9% | 0.0% | -25.6%
CCOc1ccc(Cc2nnc(SCC(=O)c3ccc(OC)cc3)o2)cc1 | 11.7µM* | -15.6% | 22.3% | 8.91µM*
CCN(CCCNC(=O)c1cc2c(-c3cccc(OC)c3)nn(C)c2s1)Cc1ccccc1 | 9.2% | 2.33µM* | -9.3% | 11.2µM*
O=C(O)COc1ccc(NC(=O)c2ccc3c(c2)C(=O)N(C2CCCCC2)C3=O)cc1 | -16.9% | ? | -18.8% | -3.6%
COc1ccc2cc(CN(Cc3ccco3)C(=S)NCC3CCCO3)c(=O)[nH]c2c1 (centres undefined) | -0.3% | ? | 3.9% | 11.9%
COc1ccccc1NCC(=O)N/N=C/C=C/c1ccccc1 | -1.0% | -6.0% | 38.1% | 0.6%
CCCn1c(C)cc(C(=O)CSc2nc3nc(C)cc(C)n3n2)c1C | 9.28µM* | ? | -10.5% | ?
CCOc1ccc(C2C(C(=O)OC)=CN(CCOC)C=C2C(=O)OC)cc1 | ? | ? | 3.9% | 11.3%
Oc1ccc2cc(Br)ccc2c1CN1CCCC1 | 4.65µM* | ? | 36.0% | -6.2%
CC(C)CCNc1nc(N)c([N+](=O)[O-])c(N2CCCCCC2)n1 | 2.08µM* | 3.7µM* | -17.0% | ?
Oc1ccc(Cl)cc1C(C#Cc1ccccc1)N1CCOCC1 (centres undefined) | 10.4µM* | ? | -5.4% | 0.0%
Cc1ccc(C(=O)N/C(=C\c2cccs2)C(=O)N2CCOCC2)cc1C | 15.2% | 9.7% | -5.8% | 10.7%
Cc1ccc2c(c1)N(S(=O)(=O)c1ccc3c(c1)NC(=O)CC(=O)N3)CCO2 | 8.28µM* | 7.5% | 10.3% | -10.1%
Cc1ccc(S(=O)(=O)NC(=O)Nc2ccc(N(C)C)cc2)cc1 | 0.465µM* | 0.738µM* | -25.8% | ?
Cc1cccc(NC(=O)Cn2c(O)c(N=NC(N)=S)c3ccccc32)c1 | 14.7µM* | -9.8% | 32.6% | ?
COc1ccc(Nc2ncc3c(n2)CC(c2ccccc2)CC3=O)cc1 (centres undefined) | ? | ? | 1.5% | ?
CCNc1nc(NCC)n2c(SC(C(=O)Nc3cc(Cl)cc(Cl)c3)c3ccccc3)nnc2n1 (centres undefined) | 10.4µM* | 11.7% | 8.7% | ?
Cc1nn(CC(=O)NCC(C)c2ccccc2)c(=O)c2cccn12 (centres undefined) | 27.4% | 22.6% | 6.3% | 15.8%
O=C1/C(=C\c2ccc(O)c(O)c2)SC(=S)N1Cc1ccccc1 | 32.5% | 13.1µM* | ? | ?
Cc1cccn2c(CNCCc3ccccn3)c(C(=O)N3CCOCC3)nc12 | 13.1µM* | ? | 119.4% | 12.7%
COc1cc(C(=S)N2CCCC2)ccc1OCc1ccccc1 | -9.9% | 44.9% | -10.3% | -21.7%
